G9a inh: qHTS Assay for Inhibitors of Histone Lysine Methyltransferase G9a; Histone-lysine N-methyltransferase EHMT2 (Homo sapiens), Q96KQ7; G9a H3K9 monomethylation, AlphaScreen, 2 h; Potency, µM (top dose mostly 102 µM), actives largely listed as inhibitors; 350,000 tested, 8.8% active; AID 504332, 2011; note: nearly all actives have a fitted effect of over 75% in size
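AlphaScreen read-out: biotin-H3K9 peptide (500 nM) methylation by 20 nM enzyme with 20 uM SAM, 2 h at room temperature after 15 min compound preincubation; anti-monomethyl H3K9 antibody plus donor/acceptor beads, 10 min dark.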
BAZ2B block: qHTS Assay for Inhibitors of BAZ2B. Potency, µM (highest dose often 114 µM), usual class: inhibitors. 360,000 tested, 4.4% active. AID 504333, 2011. AlphaScreen BAZ2B-H3K14Ac peptide displacement; note: nearly all actives have a fitted effect of over 60% in size
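AlphaScreen luminescence quantifies BAZ2B engagement of H3K14Ac peptide; the protein and biotinylated peptide are both at 50 nM final, buffer PBS pH 7.4 with 0.01% Tween-20, all steps at room temperature.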
HP1b chromo inh: HTS for Inhibitors of HP1-beta Chromodomain Interactions with Methylated Histone Tails; Chromobox protein homolog 1 (Homo sapiens), P83916; AID 540317, 2011; Potency, µM (highest dose often 114 µM), most hits filed as inhibitors; AlphaScreen HP1-beta / biotin-H3K9me3 peptide binding; 390,000 tested, 0.56% active; note: nearly all actives have a fitted effect of over 70% in size
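HP1-beta protein (50 nM final) preincubated 30 min at room temperature with biotinylated H3(1-18)K9me3 peptide (50 nM) in PBS pH 7.4, 0.01% Tween-20, then compound added for 30 min. AlphaScreen streptavidin donor/nickel chelate acceptor beads (10 ug/mL final), 30 min dark, luminescence read.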
Sfp PPTase inh: qHTS Assay for Inhibitors of Bacillus subtilis Sfp phosphopantetheinyl transferase (PPTase) | 310,000 tested, 3.5% active | 4'-phosphopantetheinyl transferase ffp (Bacillus subtilis), Q9F4F7 | Biochemical Sfp PPTase activity, qHTS | Potency, µM, actives largely listed as inhibitors;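 note: the enzyme is Sfp with the accession as filed and its product quenches rhodamine fluorescence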
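Buffer: 50 mM Hepes-Na pH 7.6, 10 mM MgCl2, 0.01% Nonidet P-40, 0.01% BSA. Enzyme 15 nM, pre-exposed to compound 15 min; substrates then added and fluorescence change tracked over 30 min.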
JMJD2A Tudor: qHTS Assay for Inhibitors of JMJD2A-Tudor Domain. Lysine-specific demethylase 4A (Homo sapiens), O75164. AlphaScreen JMJD2A-Tudor / H3K4me3 peptide binding. Potency, µM (top dose mostly 114 µM), usual class: inhibitors. 390,000 tested, 4.4% active. AID 504339, 2011; note: nearly all actives have a fitted effect of over 50% in size
Of the large screens only hits and unclear results are named; the others gave an inactive call; ! = not confirmed by another sample. A selection: hits, their analogues and other compounds. The true share with any hit is near 12%. Calls come from the whole dose curve; as a rule, active = well fitted curve in the direction sought with a large enough effect; inconclusive = small, poorly fitted or top-dose-only effect, or another doubt; inactive = no such curve, though single readings can be large; an effect the other way counts as inactive or inconclusive.

O=C1OCCC1Sc1nnc(-c2ccc(Cl)cc2)n1Cc1ccccc1 (configuration not stated)	G9a inh 11µM
O=C(COC(=O)c1ccccn1)Nc1cc(Cl)ccc1Cl	BAZ2B block inconclusive
CCC(C)NCCOCCOc1ccc(F)cc1 (configuration not stated)	G9a inh inconclusive, BAZ2B block inconclusive, HP1b chromo inh inconclusive, JMJD2A Tudor 3.16µM
O=C(C[n+]1cc(-c2ccccc2)n2c1CCC2)Nc1nc(-c2ccccc2)cs1	G9a inh inconclusive, Sfp PPTase inh 56µM
CC(C)c1ccc(C(=O)Nc2cccnc2)cc1	G9a inh inconclusive
CCOc1cc(/C=C2/C(=O)ON=C2C)ccc1OCc1ccccc1	none (no result: G9a inh)
CC1CCC(NC(=O)COC(=O)CSc2ccc(C(N)=O)cc2[N+](=O)[O-])CC1 (configuration not stated)	G9a inh 50.1µM (no result: Sfp PPTase inh)
CCOC(=O)c1cc2occc2n1Cc1c(F)cccc1Cl	G9a inh inconclusive, BAZ2B block 50µM
COc1cc2ccccc2cc1C(=O)Nc1ccc2oc(-c3cc(Br)ccc3Cl)nc2c1	none (no result: Sfp PPTase inh)
CN(C)c1ccc(C(O)c2cc3ccccc3s2)cc1 (configuration not stated)	HP1b chromo inh inconclusive, JMJD2A Tudor 31.6µM (no result: G9a inh, BAZ2B block, Sfp PPTase inh)
COc1ccc(CN2C=C3C(=O)C(C)(OC(=O)C4CCCC4)C(=O)C=C3C=C2c2ccsc2)cc1 (configuration not stated)	G9a inh inconclusive, BAZ2B block inconclusive, JMJD2A Tudor inconclusive
CCOC(=O)c1[nH]c2c(c1Cc1ccccc1OC)C(=O)CC(c1ccccc1)C2 (configuration not stated)	none (no result: Sfp PPTase inh)
COc1ccc2[nH]c3c(c2c1)CCN1C(=O)C(CC(=O)NCCc2ccccn2)C[C@H](C(=O)N(C(C)C)C(C)C)[C@@]31C (some centres not stated)	none (no result: G9a inh, BAZ2B block, Sfp PPTase inh)
O=C(O)CS(=O)(=O)CC(=O)O	G9a inh inconclusive, BAZ2B block 79µM, JMJD2A Tudor inconclusive
CCN(CC)c1nc(C#N)nc(N2CCOCC2)n1	none (no result: G9a inh, BAZ2B block, Sfp PPTase inh)
Cc1ccc(NC(=O)C2C3CCCCC32)cc1[N+](=O)[O-] (configuration not stated)	BAZ2B block 20µM, JMJD2A Tudor inconclusive (no result: G9a inh)
COc1ccc(N2CCN(C(=O)COC(=O)Cc3ccc(F)cc3)CC2)cc1	G9a inh 45µM (no result: Sfp PPTase inh)
O=C(N/N=C/c1ccc(N2CCCCC2)o1)c1ccccc1	G9a inh 10µM, HP1b chromo inh inconclusive, JMJD2A Tudor 50µM
Cc1ccc(C(c2nnnn2CC2CCCO2)N2CCN(C(=O)c3ccco3)CC2)cc1 (configuration not stated)	none
O=C(O)c1cccc(Nc2ncnc3ccccc23)c1	BAZ2B block inconclusive, JMJD2A Tudor 79µM
CCCCc1n[nH]c(=S)n1Cc1ccc(C)cc1	G9a inh 1.78µM, JMJD2A Tudor 14.1µM
O=C(N/C(=C/c1cccc(Br)c1)c1nc(=S)[nH][nH]1)c1ccccc1	G9a inh inconclusive, BAZ2B block inconclusive, HP1b chromo inh inconclusive, JMJD2A Tudor inconclusive
COc1ccc(/C=N/n2cnc3c([nH]c4ccc(F)cc43)c2=O)cc1CN1CCCC1	G9a inh 39.8µM, HP1b chromo inh inconclusive
O=C(O)Cc1sc(Nc2ccc(C(=O)O)cc2)nc1-c1ccccc1	none (no result: Sfp PPTase inh)
Cc1ccc(C)c(Cn2nnc3c(=O)[nH]c(C4CCCN(C(=O)C5CCCCC5)C4)nc32)c1 (configuration not stated)	BAZ2B block inconclusive, Sfp PPTase inh 50.1µM
Cc1ccc(C(=O)CSc2ccc(-c3ccncc3)nn2)cc1	G9a inh 40µM, BAZ2B block inconclusive
Cn1cc(Br)c(C(=O)n2cc(Br)cn2)n1	JMJD2A Tudor inconclusive
CCOC(=O)c1sc2ncn(CC(=O)Nc3ccc(C)cc3C)c(=O)c2c1C	none (no result: Sfp PPTase inh)
Cc1cc(CNC(=O)COC(=O)c2ccc(Cl)c(N)c2)cc(C)c1O	G9a inh inconclusive (no result: Sfp PPTase inh)
CN(C)CCCNC(=O)C(=O)NCC1OCCN1S(=O)(=O)c1cccs1 (configuration not stated)	Sfp PPTase inh 79µM (no result: G9a inh)
O=CC(O)C(O)C(O)C(O)CO (configuration not stated)	none (no result: BAZ2B block, HP1b chromo inh, JMJD2A Tudor)
COc1cc(F)c(C2=CC(=O)C[C@H](c3ccc(Cl)cc3)C2)cc1F	none (no result: Sfp PPTase inh)
O=C(CC1C(=O)NCCN1Cc1ccccc1C(F)(F)F)NCCN1CCCCC1=O (configuration not stated)	G9a inh 40µM
O=C(NC1CCCCC1)C(c1cccnc1)N(C(=O)c1csnn1)c1ccccc1F (configuration not stated)	none
Cc1cccc(C(=O)Nc2nsc(N)n2)c1	none (no result: Sfp PPTase inh)
COc1ccc(-c2cnn3c4c(c(C)nc23)CCN4C2CCCC2)cc1OC	G9a inh inconclusive
COc1ccc(-n2c(C)cc(=O)[nH]c2=O)cc1	none
Cc1ccc(NCc2n[nH]c(=S)n2Cc2ccccc2)cc1Cl	G9a inh 17.8µM, BAZ2B block inconclusive, JMJD2A Tudor inconclusive
c1ccc(C[C@H]2CN=C(Nc3ccccc3)N2CC2CCCCCC2)cc1	none (no result: G9a inh, BAZ2B block, Sfp PPTase inh)
COc1ccccc1Nc1cc(C(=O)N2CCc3ccccc3C2)c2ccccc2n1	none (no result: HP1b chromo inh, JMJD2A Tudor)
O=S1(=O)N=C(Nc2ccc(O)cc2)c2ccccc21	none
Cc1ccc(-n2c(C)cc(-c3csc(N)n3)c2C)cc1	G9a inh 5µM, BAZ2B block 56µM, HP1b chromo inh inconclusive, Sfp PPTase inh inconclusive, JMJD2A Tudor 40µM
Cc1cccc(C)c1C(OCCN(C)C)C1CCCCC1 (configuration not stated)	G9a inh 10µM, BAZ2B block inconclusive, HP1b chromo inh inconclusive, JMJD2A Tudor 14µM
Cc1ccc(CCNC(=O)C2CCCN(Cc3nc(-c4cccc(Cl)c4)oc3C)C2)cc1 (configuration not stated)	none (no result: Sfp PPTase inh)
Cc1cccc(NC2=C/C(=N/S(=O)(=O)c3cccs3)c3ccccc3C2=O)c1	G9a inh inconclusive, BAZ2B block 2.5µM, HP1b chromo inh inconclusive, Sfp PPTase inh inconclusive, JMJD2A Tudor 5.6µM
CCN(C(=O)c1ccco1)c1nc(-c2ccc(OC)cc2)cs1	BAZ2B block 79.4µM, Sfp PPTase inh 89.1µM
COc1ccc(OCC(=O)N(Cc2sccc2C)C2CCS(=O)(=O)C2)cc1 (configuration not stated)	G9a inh 71µM!, BAZ2B block inconclusive
O=C(Nc1ccc(O)c2c(=O)cc(-c3ccccc3Cl)oc12)c1ccccc1Cl	G9a inh inconclusive
